Out of some 69,000 compounds screened, about 420 (0.61%) showed an effect of 50% or more. Shown is part of a subset that was picked to be rich in strong results.
molecular target: T1, Histidine--tRNA ligase (Leishmania infantum) (UniProt A4I591); assay: Leishmania infantum Histidine tRNA synthetase (LdHisRS); format: functional; parameters: scale not given: in the data most compounds retested in dose-response had high values; settings: 30 µM
T1 sequence (whole entry): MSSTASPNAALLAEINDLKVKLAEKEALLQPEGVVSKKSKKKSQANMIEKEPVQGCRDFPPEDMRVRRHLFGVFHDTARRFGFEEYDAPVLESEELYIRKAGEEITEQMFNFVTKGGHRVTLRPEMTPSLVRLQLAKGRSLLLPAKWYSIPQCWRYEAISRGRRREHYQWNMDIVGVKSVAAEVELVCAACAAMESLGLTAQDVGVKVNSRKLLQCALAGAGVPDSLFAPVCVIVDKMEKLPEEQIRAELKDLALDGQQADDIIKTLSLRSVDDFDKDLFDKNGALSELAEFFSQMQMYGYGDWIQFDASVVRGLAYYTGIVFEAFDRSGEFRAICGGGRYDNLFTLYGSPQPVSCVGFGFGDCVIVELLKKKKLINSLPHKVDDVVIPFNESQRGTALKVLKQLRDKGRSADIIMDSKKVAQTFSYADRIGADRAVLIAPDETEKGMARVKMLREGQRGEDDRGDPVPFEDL

| Compound | Percent Effect |
| --- | --- |
| Cn1cc(NC(=O)CCc2ccsc2)ccc1=O | 103% |
| CCn1nc2c(cc1=O)CN(Cc1nc(-c3cccnc3)no1)CC2 | 14.7% |
| Cc1noc([C@@H]2C[C@@H]3CCN(c4nnc(C)s4)C[C@H]3O2)n1 | 13.5% |
| Cc1cc(N2CCN(CCO)CC2)nc(-c2ccncc2)n1 | 20% |
| CN1CCN(Cc2nc3c(s2)CCCC3)[C@H]2CS(=O)(=O)C[C@H]21 | 18.3% |
| CC(C)CO[C@H]1CN(S(=O)(=O)c2cn(C)cn2)[C@@H]2CCCO[C@H]12 | 1.01% |
| COc1cccn(CC(=O)N(C)CCC2CCOCC2)c1=O | 91.2% |
| Cc1nnc2n1CCN(C(=O)c1ccc(Cn3cccc3)cc1)C2 | 51.7% |
| COCc1ccccc1CNc1nnc(C)c(C)c1C#N | 12.3% |
| COc1ccccc1N1CCC(CNCc2cccc(O)c2)C1 (stereo not given) | 21.4% |
| COCCCSc1ccc(NCc2scnc2C)cc1 | 9.09% |
| CCS(=O)(=O)N1Cc2c(Cn3ccnc3)nn(C)c2C1 | 11.1% |
| CC(=O)N1CCN(C(=O)Nc2ccc(Cl)cc2)[C@H]2CS(=O)(=O)C[C@H]21 | 8.2% |
| CN(C)C(=O)N1C[C@@H]2COC[C@]2(CNS(C)(=O)=O)C1 | 4.51% |
| CN(C)c1cccc(C(=O)N2C[C@H]3CC[C@@H]2CN(C(=O)C2CCC2)C3)c1 | 18.4% |
| COc1ccc(CNCC2CCN(c3ccccc3OC)C2)cc1O (stereo not given) | 16.1% |
| Cc1ccc(C(=O)N2C[C@@H]3COC[C@]3(COc3cccnc3)C2)cn1 | 7.52% |
| Cc1noc([C@H]2COC[C@H]3CN(C(=O)Cc4ccc(F)cc4)C[C@H]32)n1 | 9.62% |
| Nc1cc(N2CCCC(COc3ccc(F)cc3)C2)ncn1 (stereo not given) | 28.9% |
| CC(C)n1ncc2c1NC(=O)CC2c1ccccc1Cl (stereo not given) | 22.5% |
| Fc1cnc(N2C[C@@H]3C[C@@H](c4nc(C5CC5)cs4)O[C@@H]3C2)nc1 | 7.55% |
| CN1[C@@H](C(=O)NCC2CC2)C[C@@H]2CN(Cc3ccsc3)C[C@@H]21 | 11.9% |
| O=c1[nH]nc(CNc2cncc(Br)c2)[nH]1 | 11.1% |
| CCN(C(=O)c1nc2c(s1)CCCN2Cc1ccccc1)C(C)C | 74.4% |
| Cc1ccc(N2CCCC(NCc3ccc(C)s3)C2)nn1 (stereo not given) | 12.3% |
| CN(CCOCC1CC1)C(=O)Cn1cccc(C(F)(F)F)c1=O | 15.4% |
| O=S(=O)(c1cccs1)N1CC[C@H]2[C@H]1CCN2CC1CC1 | 3.88% |
| O=C(c1ccccn1)N1CC[C@H]2C(=O)N(c3ccsc3)CCO[C@H]2C1 | 18% |

| Compound | Percent Effect |
| --- | --- |
| O=C([C@@H]1C[C@@H]2CCN(C3CCOCC3)C[C@H]2O1)N1CCCC1 | 6.94% |
| CCCN(C(=O)c1cnccn1)c1nc2c(s1)CCc1c-2cnn1C | 94.8% |
| Cc1cccc(CN2C[C@@H]3COC[C@]3(CNC(=O)C3CCC3)C2)c1 | 17.8% |
| NC[C@H]1CC[C@H](C(NC(=O)C2CC2)c2ccccn2)CC1 (stereo not given in full) | 18.8% |
| O=C(O)[C@@]12CN(c3cnccn3)C[C@@H]1CN(C1CCCC1)C2 | 21% |
| CN(CCCOc1ccccc1Cl)C(=O)CN1C(=O)CCNC1=O | 14.2% |
| Cc1ccc(CN2C[C@@H]3CN(CC4CCOCC4)CCO[C@@H]3C2)s1 | 19% |
| O=C(O)CN1CCC(F)(F)C2(CCN(c3ccccc3)C2)C1 (stereo not given) | 53.9% |
| c1ccc(Oc2cccc(OC34CCCN(CC3)C4)c2)cc1 (stereo not given) | 51% |
| CCC(=O)Nc1ccc2c(c1)C1(CCOCC1)CN2CCOC | 46% |
| COc1ncccc1CN1C[C@@H]2COC[C@]2(COc2ccccn2)C1 | 7.69% |
| Cc1cnc2n(c1=O)CC(C(=O)Nc1cccc3cccnc13)CS2 (stereo not given) | 67.3% |
| CN(C)S(=O)(=O)N1C[C@H]2CCC[C@@]2(COCc2ccccn2)C1 | -17.6% |
| COc1ccc(CN2CCCC2)cc1Oc1ccc2c(c1)CC(CN)O2 (stereo not given) | 25.8% |
| Nc1nnc(SCC(=O)c2cc3c(cc2Cl)NC(=O)C3)s1 | 50% |
| CNc1nc(C(=O)N2C[C@H]3CC[C@@H]2CN(C2CCOCC2)C3)cs1 | 4.17% |
| c1cncc(COCC2C[C@@H]3OCCN(Cc4cccnc4)[C@H]3C2)c1 (stereo not given in full) | 28.3% |
| CCc1ccc(C(=O)N2C[C@@H]3COC[C@@H](C(=O)NC)[C@@H]3C2)cc1 | 14% |
| Cc1cc(=O)n(C)cc1NC(=O)Cc1ccc(C(F)(F)F)cc1 | 107% |
| CCS(=O)(=O)c1ccc(N2CCC(N)CC2)cc1 | 11.6% |
| O=C(NCc1cccs1)[C@@H]1CC[C@@H]2[C@@H](CCN2c2ncccn2)O1 | 17.9% |
| Cn1cc(NS(=O)(=O)c2ccc3c(c2)CCCC3)ccc1=O | 41.8% |
| O=C(Cn1c(-c2ccco2)cc2cccnc21)N1CCCC1 | 76.5% |
| CCc1cc(N2CCC(F)(F)CC2)n2nc(C)c(C)c2n1 | 61.7% |
| CNC(=O)CN1CC[C@H]2CN(C(=O)c3cc[nH]n3)C[C@H]2C1 | 16.7% |
| COCC(=O)N1CCC2(CC1)NC(=O)[C@H]1CN(C(=O)N(C)C)C[C@H]12 | 25.2% |
| O=C(Cc1ccco1)N1C[C@H]2CCC[C@@]2(COc2cccnc2)C1 | 24% |
